From PubChem
Shown are actives, neighbours in structure and some others; about 11% of the full set was active somewhere.
HP1b chromo inh: inhibitors of HP1-beta chromodomain binding to methylated histone tails; AlphaScreen HP1-beta / biotin-H3K9me3 peptide binding; Potency, µM (series often up to 114 µM), for the others: at the highest dose activity change, negative = inhibition, hits mostly inhibitors; 390,000 compounds, 0.56% hits; AID 540317; also: nearly all actives have a fitted effect of over 70% in size
Target sequence (P83916 whole entry, looked up): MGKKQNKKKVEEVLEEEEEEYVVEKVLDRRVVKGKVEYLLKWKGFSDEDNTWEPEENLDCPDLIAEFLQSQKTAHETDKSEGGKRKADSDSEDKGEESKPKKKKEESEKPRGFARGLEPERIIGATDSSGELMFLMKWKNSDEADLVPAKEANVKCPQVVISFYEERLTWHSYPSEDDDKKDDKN
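HP1-beta protein (50 nM final) preincubated 30 min at room temperature with biotinylated H3(1-18)K9me3 peptide (50 nM) in PBS pH 7.4, 0.01% Tween-20, then compound added for 30 min. AlphaScreen streptavidin donor/nickel chelate acceptor beads (10 ug/mL final), 30 min dark, luminescence read.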
L3MBTL1 inh: inhibitors of human L3MBTL1. 230,000 compounds, 0.66% hits. Potency, µM (highest dose often 57.1 µM), without a hit: at the top dose activity, negative = inhibition, most hits filed as inhibitors. AlphaScreen L3MBTL1–H3K9me1 peptide binding. Q9Y468; also: % is scaled to controls: 0 for no effect and ±100 for the full control effect; nearly all actives have a fitted effect of over 60% in size
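AlphaScreen proximity signal between nickel-chelate acceptor and streptavidin donor beads (final 10 ug/mL) reports binding of 50 nM L3MBTL1 to 75 nM biotin-H3 K9me1 peptide; complex incubated with compounds 30 min at room temperature; cefsulodin titration as control.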
G9a block: inhibitors of human histone lysine methyltransferase G9a; Potency, µM (top dose mostly 102 µM), without a hit: at the top dose activity, negative = inhibition, actives largely listed as inhibitors; 350,000 compounds, 8.8% hits; Q96KQ7; G9a H3K9 monomethylation, AlphaScreen, 2 h; also: % is scaled to controls: 0 for no effect and ±100 for the full control effect; nearly all actives have a fitted effect of over 75% in size
Target sequence (Q96KQ7 913-1193 limits assumed): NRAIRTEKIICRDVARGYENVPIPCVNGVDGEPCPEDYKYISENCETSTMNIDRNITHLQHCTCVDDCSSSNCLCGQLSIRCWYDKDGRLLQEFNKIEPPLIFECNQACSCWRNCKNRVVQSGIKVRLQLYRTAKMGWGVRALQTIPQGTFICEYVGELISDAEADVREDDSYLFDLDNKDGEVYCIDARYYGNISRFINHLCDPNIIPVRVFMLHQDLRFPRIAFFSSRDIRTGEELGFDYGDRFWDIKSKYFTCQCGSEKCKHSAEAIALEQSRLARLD
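Chemiluminescent proximity detection of H3K9 monomethylation, read after 10 min bead incubation in the dark. Reaction: 20 nM G9a, 500 nM biotin-H3K9 peptide, 20 uM SAM cofactor, 2 h, room temperature, following 15 min enzyme-compound preincubation.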
JMJD2A Tudor inh: blocks the human JMJD2A Tudor domain; O75164; Potency, µM (series often up to 114 µM), without a hit: at the top dose activity change, negative = inhibition, most hits filed as inhibitors; 390,000 compounds, 4.4% hits; AlphaScreen JMJD2A-Tudor / H3K4me3 peptide binding; AID 504339; also: % is scaled to controls: 0 for no effect and ±100 for the full control effect; nearly all actives have a fitted effect of over 50% in size
BAZ2B block: BAZ2B (human) inhibition; Q9UIF8; AlphaScreen BAZ2B-H3K14Ac peptide displacement; Potency, µM (titrated, usually from 114 µM), inactives show at the top dose activity change, negative = inhibition, most hits filed as inhibitors; 360,000 compounds, 4.4% hits; also: % is scaled to controls: 0 for no effect and ±100 for the full control effect; nearly all actives have a fitted effect of over 60% in size
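Complex of BAZ2B and biotin-H3K14Ac (50 nM apiece) forms over 30 min at RT, then faces library compounds up to 110 uM for another 30 min; AlphaScreen beads added, 20 min dark incubation, luminescence read.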
Active calls of the source: *; ? = inconclusive; nt = not tested or not shown; ! = not active in a repeat; [ ] = another dose, or the depositor's remark. Calls follow the shape of the dose curve; as a rule, active = well fitted inhibition curve with a large enough effect; inconclusive = small, poorly fitted or top-dose-only effect; inactive = no such curve, though single readings can be large or run the other way. Potency is read from the fitted curve at half-maximal effect.

SMILES	HP1b chromo inh	L3MBTL1 inh	G9a block	JMJD2A Tudor inh	BAZ2B block
COc1cc(/C=C2/C(=O)NN(c3cccc(C)c3)C2=O)ccc1OC(=O)c1ccco1	-6.9%	-11.4%	?	-23.0%	?
CC(C)Cn1c(=O)c2ccccc2n2c(CCC(=O)NC(C)c3ccccc3)nnc12 (centres undefined)	5.4%	nt	-4.2%[59 µM]	-15.3%	1.7%
Cc1nn(C(=O)c2ccc(Cl)cc2)c(C)c1S(=O)(=O)N1CCOCC1	35.6%[57 µM]	nt	-43.7%[59 µM]	-18.2%	-6.6%
Cc1cccc2nc(CSc3nc4ccccc4[nH]3)cn12	23.8%	4.6%	-32.2%	-16.8%	-16.2%
CC1CC(C)CN(c2oc(-c3ccc(OCc4ccccc4Cl)cc3)nc2C#N)C1 (centres undefined)	-10.4%[57 µM]	nt	nt	0.8%[57.1 µM]	nt
COCCn1c(=S)[nH]c2cc(C(=O)N3CCN(Cc4ccccc4)CC3)ccc2c1=O	50.1%	nt	nt	-21.1%	nt
Cc1cc2c(s1)c1cnn(Cc3cccc(C)c3F)c(=O)c1n2C	nt	nt	nt	-22.6%	nt
CCOc1ccc(-n2c(SCc3cc(=O)oc4cc(C)ccc34)nnc2-c2cccnc2)cc1	31.2%	-0.6%	6.9%[59 µM]	-10.3%	-35.2%
Cc1ccc(CNC(=O)c2ccc(CSCc3ccccc3C)o2)cc1	31.2%	nt	12.4%[59 µM]	1.5%	19.0%
O=C1/C(=C/Nc2ccc3c(c2)OCO3)CCc2ccccc21	?	nt	1.78µM*	-42.2%	-38.4%
O=c1c2ccccc2sn1-c1cc(S(=O)(=O)N2CCOCC2)ccc1N1CCCC1	-41.1%	nt	?	22.4µM*	14.1µM*
O=C(O)CCc1ccc(-c2ccc(F)cc2)n1CC(=O)O	20.7%	-15.5%	44.7µM*	-28.6%	-2.1%
CCNc1ncc2nc(-c3cccc(C#N)c3)c(=O)n(CCC#N)c2n1	nt	nt	2.9%[0.501 µM]	nt	nt
Cc1cc(C(=O)N/N=C/c2c(C)[nH]n(-c3ccccc3)c2=O)n[nH]1	35.8%	nt	-7.0%	50.1µM*	28.2µM*
Cc1ccc(CN2C(=O)C3CCCN3c3ccc(S(=O)(=O)N4CCOCC4)cc32)cc1 (centres undefined)	nt	-3.0%	12.6µM*	nt	-5.6%
Cc1ccc(N2CC(NC(=O)C(=O)c3c(C)[nH]c4ccccc34)CC2=O)cc1 (centres undefined)	11.1%	-5.5%	-6.0%	-11.7%	10.2%
CCCC(C)c1nnc(NC(=O)c2cc(C(=O)OC)cc([N+](=O)[O-])c2)s1 (centres undefined)	-59.1%	-1.6%	8.91µM*	?	-6.4%
CCOC(=O)CSc1nnc(NC(=O)c2cccc([N+](=O)[O-])c2C)s1	30.6%	6.0%	25.1µM*	-9.6%	-7.8%
C[C@H](CO)N1C[C@H](C)[C@@H](CN(C)C(=O)Nc2ccc(C(F)(F)F)cc2)Oc2c(NS(=O)(=O)c3ccc(F)cc3)cccc2C1=O	16.6%	-3.5%	nt	-18.7%	nt
COC(=O)c1ccc(NC(=O)CCS(=O)(=O)c2ccc(C)cc2)cc1	25.8%	nt	14.0%	-7.4%	7.2%
Cc1nnc(C)n1/N=C/c1ccc(-c2ccccc2Cl)o1	-12.0%	nt	50.1µM*	?	-12.0%
Cc1cccc(CNC(=O)c2cc3cc(S(=O)(=O)N4CCCCC4)ccc3n2C)c1	22.2%[57 µM]	nt	14.1%[59 µM]	-10.4%	4.7%
CCCCNC(=O)CCC(=O)NNc1nc2ccccc2c2nc(C)nn12	47.9%	0.2%	25.1µM*!	-6.4%	-2.7%[57.1 µM]
O=C(Cc1ccccc1F)Nc1cc(Cl)ccc1N1CCCC1	42.6%	nt	44.7µM*	-19.3%	-17.7%
Cc1ccccc1NC(=O)c1ccc(Nc2c([N+](=O)[O-])cc([N+](=O)[O-])c3ccccc23)cc1	?	-14.3%	7.94µM*	?	?
SMILES	HP1b chromo inh	L3MBTL1 inh	G9a block	JMJD2A Tudor inh	BAZ2B block
Nc1nc(-c2ccccn2)nc(N)c1Cc1ccc(Cl)cc1Cl	34.0%	3.55µM*	-6.0%	89.1µM*	7.94µM*
Cc1cc(NC(=O)CN2C(=O)NC(c3ccccc3)(c3ccc(C)c(C)c3)C2=O)no1 (centres undefined)	8.7%	7.5%	17.8µM*	?	-0.1%
Cc1cc(Nc2cccc(C(F)(F)F)c2)nc2ccc(NC(=O)c3cccnc3)cc12	39.1%	nt	17.6%[59 µM]	-9.6%	15.9%
COc1ccc(CCNC(=O)C(=O)NCC2OCCN2S(=O)(=O)c2ccc(OC)c(OC)c2)cc1OC (centres undefined)	16.7%	2.1%	-0.1%	-19.0%	-5.9%
O=C(C1CCN(S(=O)(=O)Cc2ccccc2)CC1)N1CCN(c2cccc(C(F)(F)F)c2)CC1	42.8%	nt	-31.3%[59 µM]	-5.0%	-0.6%
Cc1ccc2c(c1)C(=O)OC(C(=O)Nc1ccc(C(=O)O)cc1)C2 (centres undefined)	23.8%	nt	-36.9%[59 µM]	-0.7%	-5.7%
COc1cccc(CNC(=O)C2CCC(CNS(=O)(=O)c3ccc(Br)s3)CC2)c1 (centres undefined)	24.5%	nt	-4.4%[59 µM]	-25.3%	-2.1%
c1coc(-c2ncc[nH]2)c1	11.6%	-4.2%	?	-17.7%	?
CCOC(=O)CN1C(=O)S/C(=C/C=C/c2ccc(N(C)C)cc2)C1=O	12.6µM*	-66.3%	10µM*	15.8µM*	10µM*
CC(NC(=O)c1ccc2c(c1)sc1nc(-c3ccccc3)cn12)C12CC3CC(CC(C3)C1)C2 (centres undefined)	37.9%	nt	-7.4%[59 µM]	-6.9%	2.1%
OCC[C@@H]1C[C@@H](O)[C@H](O)[C@@]2(Cc3ccccc3O2)O1	50.0%	3.5%	15.8µM*	-12.9%	-30.7%
Cc1ccc(-c2nc(CS(=O)CC(=O)NC3CCCCC3)c(C)o2)cc1 (centres undefined)	43.1%	nt	?	-3.4%	-19.5%
O=C(O)Cc1sc(Nc2cccc3ccccc23)nc1-c1ccccc1	-16.7%	-6.6%	-41.6%[12.7 µM]	?	?
Cc1ccc2c(c1)NC(=O)C(CC(=O)NCc1cccnc1)O2 (centres undefined)	43.6%	nt	31.6µM*	-7.7%	3.4%
O=C(CSc1nc2c(c(=O)[nH]1)CCCC2)Nc1ccc(Br)cc1	1.6%	nt	-31.7%[59 µM]	-20.5%	-11.8%
CCOc1ccc(-c2nnc(SCC(=O)Nc3ccc4c(c3)c3ccccc3n4CC)n2N)cc1	1.9%	-9.2%	?	?	70.8µM*
CC1(C)Cc2cccc(OCC(=O)OCC(=O)Nc3cccc(S(N)(=O)=O)c3)c2O1	31.8%	nt	2.2%[59 µM]	-11.6%	2.7%
COc1ccc(Br)cc1CN1CCC(N2CCCC2)CC1	?	-9.1%	25.1µM*	?	31.6µM*
O=C(CSc1nc2c([nH]c3ccccc32)c(=O)n1-c1ccc(F)cc1)N1CCc2ccccc21	8.5%[57 µM]	nt	3.4%[59 µM]	-13.9%	1.3%
Cc1ccccc1C(=O)Nc1nnc(S(=O)(=O)N2CCCCCC2)s1	?	4.5%	14.1µM*	39.8µM*!	22.4µM*!
Cc1cc(NC(=O)CSc2nnc(-c3ccncc3)n2N)ccc1Br	14.8%	2.4%	35.5µM*	79.4µM*	11.2%
CCOC(=O)c1c(NC(=O)c2ccccc2)sc2c(O)c(CN(CC)CC)ccc12	-4.8%	-6.3%	50.1µM*	-21.6%	-8.4%
Cc1ccc(C(=O)Nc2nnc(S(=O)(=O)N3CCCCCC3)s2)cc1	?	1.8%	7.94µM*	25.1µM*!	10µM*!
